According to PubChem BioAssay:

experiment: viability profiling in RPMI8226 myeloma cells – cell-based, resazurin fluorescence, basal, 24 h, PK04 Diversity Set, profiling panel (AID 1180); conditions: higher = more signal;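 also: RPMI8826 multiple myeloma cell line at 5000 cells per well; test concentration not given here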

Compound | z-score
C=CCN1C(=O)[C@@]2(Cc3ccccc31)N=C(c1ccc(OCCCO)cc1)O[C@H]2c1ccccc1 | -2.81
CC(C)C(O)C1C=CC2C(=O)N(c3ccccc3)C(=O)C2N1Nc1ccc([N+](=O)[O-])cc1 (stereo unspecified) | -0.601
COC(=O)[C@H](Cc1ccccc1)N[C@@H](/C=C/C1CC1)[C@H](O)Cc1ccccc1 | 0.484
O=C1O[C@H](c2ccccc2)[C@H](c2ccccc2)N2[C@H]1[C@@H](C(=O)N1CCCCCCC1)[C@]1(C(=O)Nc3ccc(C#CC4=CCCCC4)cc31)[C@H]2c1ccc(OCCO)cc1 | 0.326
CCOC(=O)C[C@H]1[C@H](OC(=O)c2ccc(C(=O)c3ccccc3)cc2)[C@@H](NC(=O)c2ccccc2)c2cc(OCCCO)ccc2N1C(=O)Cc1ccc(OC)cc1 | 0.702
COc1ccc([Si](C)(C)[C@H]2[C@H](CCO)O[C@@]3(C(=O)N(Cc4ccc(N(C=O)c5ccccc5)cc4)c4ccccc43)[C@@H]2C)cc1 | -2.77
CC(C)c1ccc(NN2C(C(O)c3ccc(B(O)O)cc3)C=CC3C(=O)N(c4ccccc4)C(=O)C32)cc1 (stereo unspecified) | -0.948
COc1ccc(CCNC(=O)[C@@]2(Sc3ccc(C)cc3)CC(=O)N(C3Cc4ccccc4C3)[C@@H]2c2ccc(CO)cc2I)cc1 | -1.43
COCCOC(=O)N1C(=O)[C@@]2(c3ccccc31)[C@H](c1ccc(O)cc1)N1[C@H](c3ccccc3)[C@H](c3ccccc3)OC(=O)[C@H]1[C@@H]2C(=O)Nc1nc2ccccc2s1 | -0.456
C=C(C(=O)CC[C@@H](OC(=O)c1cccnc1)c1ccccc1OCCO)C(C)C | -0.632
NCCCCCNC(=O)[C@@H]1C[C@@H]2C(=O)N[C@@H](Cc3ccccc3)C(=O)N2[C@@H]1c1ccc(O)cc1 | 0.15
CCCCCCc1nc(-c2ccc(OC)nc2)cc2c1[Si](C(C)C)(C(C)C)O[C@H]2c1ccccc1 | 0.732
C[N+](C)(C)CCCCNC(=O)[C@@H]1C[C@@H]2C(=O)N[C@@H](Cc3ccccc3)C(=O)N2[C@@H]1c1cccc(OCCO)c1 | 0.0965
COc1cc2c(cc1O)C(c1cccs1)N(C)CC2 (stereo unspecified) | -0.468
C[C@@]1([C@@H](NC(=O)c2ccc(-c3ccccc3)cc2)c2ccc(Cl)cc2)C[C@H]1C1CCCCC1 | -6.37
Cc1ccc(S[C@]2(C(=O)O)CC(=O)N(C(C)C)[C@@H]2c2ccc(CO)cc2I)cc1 | -1.58

Compound | z-score
CN1C(=O)C2C=CC(C(O)C3CC=CCC3)N(N(c3ccccc3)c3ccccc3)C2C1=O (stereo unspecified) | -1.06
O=C1NC(=O)C2C1C=CC(C(O)c1cccs1)N2Nc1ccc(Cl)cc1Cl (stereo unspecified) | -0.229
C=CCC(OC(C)=O)[C@@H]1[C@@H](N(Cc2ccc(-c3ccccc3)cc2)C(=O)Cc2ccc(OC)cc2)c2cc(OCCCO)ccc2N1C(=O)Cc1ccc2ccccc2c1 (stereo partly specified) | -0.798
CC(C)C[C@@H]1NC(=O)[C@@H]2C[C@H](C(=O)NCc3ccc(F)cc3)[C@H](c3cccc(OCCO)c3)N2C1=O | 0.919
C=CCC(OC(C)=O)[C@@H]1[C@@H](N(Cc2ccc(-c3ccccc3)cc2)C(=O)c2cccc3ccccc23)c2cc(OCCCO)ccc2N1C(=O)c1ccc(-c2ccccc2)cc1 (stereo partly specified) | 0.234
CCCC[C@H]1OB(O)C[C@H]2C1=C(COC)Cn1c(=O)n(-c3ccccc3)c(=O)n12 | -0.214
O=C1NC(=O)C2C1C=CC(C(O)c1cc(C(F)(F)F)cc(C(F)(F)F)c1)N2Nc1ccccn1 (stereo unspecified) | -1.2
CC1CC/C=C\[C@H]2OC34C=CCN(Cc5ccccc5)C(=O)[C@H]3N(CCCO)C(=O)[C@@H]4C2C(=O)O1 (stereo partly specified) | 0.44
C=C(CC1([C@@H](NP(=O)(c2ccccc2)c2ccccc2)[C@H]2C[C@@H]2CCCC)CC1)c1ccccc1 | 3.34
CC(C)N1C(=O)c2ccccc2[C@](C)(C(=O)NCCN2CCOCC2)[C@@H]1c1ccc(CO)cc1 | -0.44
[N-]=[N+]=NCc1ccccc1[C@@H]1OC(c2ccc(OCCCO)cc2)=N[C@]1(Cc1ccccc1)C(=O)NCC(O)CO (stereo partly specified) | -0.665
Cc1ccc(S[C@]2(C(=O)NCCCN(C)C)CC(=O)N(Cc3ccccc3C(F)(F)F)[C@@H]2c2ccc(CO)cc2)cc1 | 0.119
[N-]=[N+]=Nc1ccccc1[C@@H]1OC(c2ccc(OCCCO)cc2)=N[C@]1(Cc1ccccc1)C(=O)N1CCOCC1 | -1.58
Cc1nc2cc(Br)ccc2c(=O)o1 | 1.21
CC1CC/C=C\[C@H]2OC34C=CCN(C(C)(C)C)C(=O)[C@H]3N(C(C)CO)C(=O)[C@@H]4C2C(=O)O1 (stereo partly specified) | -0.0501
